# Measured values taken from PMC12350791.
# How the values were obtained:
# [1] = molecular target: ATP-dependent RNA helicase DDX24 (UniProt Q9GZR7); test: cross-linking mass spectrometry
# [2] = molecular target: Spectrin alpha chain, non-erythrocytic 1 (UniProt Q13813); test: cross-linking mass spectrometry
# [3] = molecular target: T1, Twinfilin-2 (UniProt Q6IBS0); test: cross-link between two proteins; cross-linking mass spectrometry
# T1 sequence: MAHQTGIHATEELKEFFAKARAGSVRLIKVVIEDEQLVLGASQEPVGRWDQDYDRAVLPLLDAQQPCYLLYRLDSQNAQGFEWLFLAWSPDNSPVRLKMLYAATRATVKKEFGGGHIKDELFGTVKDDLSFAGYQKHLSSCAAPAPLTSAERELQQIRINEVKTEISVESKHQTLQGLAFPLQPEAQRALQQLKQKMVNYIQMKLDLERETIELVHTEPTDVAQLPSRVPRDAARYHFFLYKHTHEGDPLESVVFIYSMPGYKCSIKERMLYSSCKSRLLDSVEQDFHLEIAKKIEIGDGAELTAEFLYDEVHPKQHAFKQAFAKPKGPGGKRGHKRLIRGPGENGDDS
# [4] = molecular target: Superkiller complex protein 8 (UniProt Q9GZS3); test: as above
substance,measurement,setting,value
"Large ribosomal subunit protein eL20, Q02543",listed as a hit,[1],yes
"Actin, cytoplasmic 1, P60709",listed as a hit,[2],yes
same,listed as a hit,[3],yes
"RNA polymerase-associated protein CTR9 homolog, Q6PD62",listed as a hit,[4],yes
